Laboratory results taken from paper PMC7862700, “An all-to-all approach to the identification of sequence-specific readers for epigenetic DNA modifications on cytosine”.

Columns and labels:
Assay in all cases: DAPPL (digital affinity profiling via proximity ligation, sequencing); 10 mM Tris-HCl pH 7.5, 50 mM NaCl, 1 mM DTT, 4% glycerol, room temperature, 30 min; GST-TFs on glutathione beads, 16-mer random dsDNA library, 0.1% formaldehyde crosslink after washing; high values mean tight binding
FLI1 = biological target: T1, FLI1 (Homo sapiens, UniProt Q01543 1-452); conditions: protein: recombinant; tags: N-terminal GST; dsDNA, one strand shown
T1 sequence: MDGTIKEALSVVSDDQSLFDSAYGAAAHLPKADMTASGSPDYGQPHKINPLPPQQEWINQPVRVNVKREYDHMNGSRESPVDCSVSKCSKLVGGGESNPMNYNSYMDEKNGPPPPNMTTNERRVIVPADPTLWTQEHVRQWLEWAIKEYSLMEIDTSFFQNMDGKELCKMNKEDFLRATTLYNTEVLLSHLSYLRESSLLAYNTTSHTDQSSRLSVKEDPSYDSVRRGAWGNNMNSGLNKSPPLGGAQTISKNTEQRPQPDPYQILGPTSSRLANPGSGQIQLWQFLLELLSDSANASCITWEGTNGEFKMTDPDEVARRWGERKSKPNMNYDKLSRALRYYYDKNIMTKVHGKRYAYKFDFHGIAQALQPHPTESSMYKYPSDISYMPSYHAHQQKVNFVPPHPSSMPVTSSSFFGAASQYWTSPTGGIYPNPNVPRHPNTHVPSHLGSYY
How it was run: (§1)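 A tag-only sample was pooled with DNA-barcoded human transcription factors that had been expressed in yeast as GST fusions and captured on glutathione beads. The pools were incubated for 30 min at room temperature with 200 nmole of a random double-stranded 16-mer DNA library in Tris/NaCl/DTT/glycerol buffer, then washed, crosslinked with 0.1% formaldehyde, proximity-ligated (BsaI/T4 ligase, 1 h, 37 °C), PCR-amplified and sequenced on an Illumina NextSeq500. Binding signal is each hexamer's read frequency for a factor divided by its frequency for the tag-only sample.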

ELK1 = biological target: T2, ELK1 (Homo sapiens, UniProt P19419 1-428); conditions: protein: recombinant; tags: N-terminal GST; dsDNA, one strand shown
T2 sequence: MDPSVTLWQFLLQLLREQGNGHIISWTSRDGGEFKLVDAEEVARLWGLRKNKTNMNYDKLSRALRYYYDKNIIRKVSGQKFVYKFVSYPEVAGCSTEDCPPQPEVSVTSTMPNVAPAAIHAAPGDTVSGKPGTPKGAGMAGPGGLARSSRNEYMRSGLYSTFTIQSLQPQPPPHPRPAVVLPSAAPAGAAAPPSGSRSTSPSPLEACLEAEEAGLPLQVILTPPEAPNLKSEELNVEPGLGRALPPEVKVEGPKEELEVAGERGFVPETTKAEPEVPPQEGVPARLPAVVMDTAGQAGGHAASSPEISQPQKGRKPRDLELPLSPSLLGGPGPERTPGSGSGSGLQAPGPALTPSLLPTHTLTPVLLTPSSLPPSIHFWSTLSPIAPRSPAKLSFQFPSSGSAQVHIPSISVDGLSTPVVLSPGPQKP
How it was run: as §1

GABPA = biological target: T3, GABPA (Homo sapiens, UniProt Q06546 1-454); conditions: protein: recombinant; tags: N-terminal GST; dsDNA, one strand shown
T3 sequence: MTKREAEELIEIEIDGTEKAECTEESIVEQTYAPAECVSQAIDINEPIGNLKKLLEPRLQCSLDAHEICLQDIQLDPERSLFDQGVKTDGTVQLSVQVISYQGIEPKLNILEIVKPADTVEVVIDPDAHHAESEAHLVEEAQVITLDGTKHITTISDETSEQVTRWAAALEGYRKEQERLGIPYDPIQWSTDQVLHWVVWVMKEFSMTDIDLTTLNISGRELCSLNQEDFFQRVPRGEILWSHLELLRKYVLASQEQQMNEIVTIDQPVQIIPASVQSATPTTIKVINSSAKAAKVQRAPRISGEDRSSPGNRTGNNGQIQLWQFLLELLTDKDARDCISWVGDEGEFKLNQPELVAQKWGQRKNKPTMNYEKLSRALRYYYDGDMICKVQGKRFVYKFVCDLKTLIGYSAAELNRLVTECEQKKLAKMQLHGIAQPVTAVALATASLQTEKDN
How it was run: as §1

ERG = biological target: T4, ERG (Homo sapiens, UniProt P11308 1-479); conditions: protein: recombinant; tags: N-terminal GST; dsDNA, one strand shown
T4 sequence: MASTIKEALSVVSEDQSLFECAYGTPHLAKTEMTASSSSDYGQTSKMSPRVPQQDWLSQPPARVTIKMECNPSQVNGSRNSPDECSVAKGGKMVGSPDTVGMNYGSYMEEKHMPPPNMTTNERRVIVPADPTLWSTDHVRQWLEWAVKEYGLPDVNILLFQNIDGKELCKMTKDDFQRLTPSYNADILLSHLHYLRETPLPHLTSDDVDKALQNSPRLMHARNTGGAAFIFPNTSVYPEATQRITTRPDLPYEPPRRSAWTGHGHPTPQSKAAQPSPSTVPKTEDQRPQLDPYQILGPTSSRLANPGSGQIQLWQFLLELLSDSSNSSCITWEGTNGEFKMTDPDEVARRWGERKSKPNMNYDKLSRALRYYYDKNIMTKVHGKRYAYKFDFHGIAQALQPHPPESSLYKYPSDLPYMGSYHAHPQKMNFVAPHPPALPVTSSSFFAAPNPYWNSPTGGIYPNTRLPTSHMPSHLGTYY
How it was run: as §1

ELF1 = ELF1 (Homo sapiens, UniProt P32519 1-619); conditions: protein: recombinant; tags: N-terminal GST; dsDNA, one strand shown
Sequence of ELF1 (P32519 whole entry): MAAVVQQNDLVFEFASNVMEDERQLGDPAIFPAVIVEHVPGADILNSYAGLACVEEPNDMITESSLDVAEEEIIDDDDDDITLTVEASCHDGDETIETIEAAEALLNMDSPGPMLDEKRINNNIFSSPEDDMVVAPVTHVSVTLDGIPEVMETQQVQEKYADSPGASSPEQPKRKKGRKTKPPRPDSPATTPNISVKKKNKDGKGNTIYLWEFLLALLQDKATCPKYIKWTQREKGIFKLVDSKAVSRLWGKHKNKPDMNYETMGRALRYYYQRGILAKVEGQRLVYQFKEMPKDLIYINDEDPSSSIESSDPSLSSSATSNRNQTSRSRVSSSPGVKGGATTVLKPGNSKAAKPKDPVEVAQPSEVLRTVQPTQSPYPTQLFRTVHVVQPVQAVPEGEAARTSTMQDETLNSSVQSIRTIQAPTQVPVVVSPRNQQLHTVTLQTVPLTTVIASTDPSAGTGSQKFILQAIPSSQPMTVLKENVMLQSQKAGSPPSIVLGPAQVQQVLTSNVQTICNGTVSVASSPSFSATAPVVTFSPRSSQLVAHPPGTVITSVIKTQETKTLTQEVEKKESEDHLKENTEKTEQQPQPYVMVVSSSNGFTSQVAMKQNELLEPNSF
How it was run: as §1

EHF = biological target: T5, EHF (Homo sapiens, UniProt Q9NZC4 1-300); conditions: protein: recombinant; tags: N-terminal GST; dsDNA, one strand shown
T5 sequence: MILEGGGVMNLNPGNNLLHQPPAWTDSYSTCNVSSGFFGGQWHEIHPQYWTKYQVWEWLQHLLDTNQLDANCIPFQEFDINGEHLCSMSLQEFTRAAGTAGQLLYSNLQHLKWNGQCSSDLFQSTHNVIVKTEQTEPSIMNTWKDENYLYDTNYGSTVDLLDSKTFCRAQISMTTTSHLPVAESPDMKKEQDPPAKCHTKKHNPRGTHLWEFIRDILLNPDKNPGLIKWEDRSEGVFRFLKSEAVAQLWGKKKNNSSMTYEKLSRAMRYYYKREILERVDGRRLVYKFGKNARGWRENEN
How it was run: as §1

SPI1 = SPI1 (Homo sapiens, UniProt P17947 1-270); conditions: protein: recombinant; tags: N-terminal GST; dsDNA, one strand shown
How it was run: as §1

SPIB = SPIB (Homo sapiens, UniProt Q01892 1-262); conditions: protein: recombinant; tags: N-terminal GST; dsDNA, one strand shown
Sequence of SPIB (Q01892 whole entry): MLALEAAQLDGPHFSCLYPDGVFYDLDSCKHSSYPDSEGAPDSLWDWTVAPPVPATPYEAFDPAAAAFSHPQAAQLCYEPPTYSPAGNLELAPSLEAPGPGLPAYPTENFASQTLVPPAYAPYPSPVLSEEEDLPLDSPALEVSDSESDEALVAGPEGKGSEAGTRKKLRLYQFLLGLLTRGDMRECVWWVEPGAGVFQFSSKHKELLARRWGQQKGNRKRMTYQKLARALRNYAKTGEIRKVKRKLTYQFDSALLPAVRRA
How it was run: as §1

ELK3 = biological target: T6, ELK3 (Homo sapiens, UniProt P41970 1-407); conditions: protein: recombinant; tags: N-terminal GST; dsDNA, one strand shown
T6 sequence: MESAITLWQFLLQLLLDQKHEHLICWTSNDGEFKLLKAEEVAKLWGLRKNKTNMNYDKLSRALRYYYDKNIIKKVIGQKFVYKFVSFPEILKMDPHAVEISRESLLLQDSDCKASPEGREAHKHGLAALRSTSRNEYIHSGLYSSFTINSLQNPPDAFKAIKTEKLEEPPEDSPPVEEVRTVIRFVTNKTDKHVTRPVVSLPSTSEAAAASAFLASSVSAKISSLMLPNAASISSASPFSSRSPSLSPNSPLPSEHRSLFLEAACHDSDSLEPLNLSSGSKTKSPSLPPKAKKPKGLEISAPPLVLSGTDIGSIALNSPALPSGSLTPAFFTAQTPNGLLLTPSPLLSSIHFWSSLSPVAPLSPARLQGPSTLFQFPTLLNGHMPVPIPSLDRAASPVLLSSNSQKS
How it was run: as §1

FEV = biological target: T7, FEV (Homo sapiens, UniProt Q99581 1-238); conditions: protein: recombinant; tags: N-terminal GST; dsDNA, one strand shown
T7 sequence: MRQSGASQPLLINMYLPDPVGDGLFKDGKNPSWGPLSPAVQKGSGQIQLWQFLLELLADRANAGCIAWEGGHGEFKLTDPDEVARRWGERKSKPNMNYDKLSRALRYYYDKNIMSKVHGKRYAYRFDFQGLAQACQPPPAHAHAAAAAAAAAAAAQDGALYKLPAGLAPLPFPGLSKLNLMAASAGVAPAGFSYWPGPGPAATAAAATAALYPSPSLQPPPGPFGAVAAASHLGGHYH
How it was run: as §1

ETV5 = ETV5 (Homo sapiens, UniProt P41161 1-510); conditions: protein: recombinant; tags: N-terminal GST; dsDNA, one strand shown
Sequence of ETV5 (P41161 whole entry): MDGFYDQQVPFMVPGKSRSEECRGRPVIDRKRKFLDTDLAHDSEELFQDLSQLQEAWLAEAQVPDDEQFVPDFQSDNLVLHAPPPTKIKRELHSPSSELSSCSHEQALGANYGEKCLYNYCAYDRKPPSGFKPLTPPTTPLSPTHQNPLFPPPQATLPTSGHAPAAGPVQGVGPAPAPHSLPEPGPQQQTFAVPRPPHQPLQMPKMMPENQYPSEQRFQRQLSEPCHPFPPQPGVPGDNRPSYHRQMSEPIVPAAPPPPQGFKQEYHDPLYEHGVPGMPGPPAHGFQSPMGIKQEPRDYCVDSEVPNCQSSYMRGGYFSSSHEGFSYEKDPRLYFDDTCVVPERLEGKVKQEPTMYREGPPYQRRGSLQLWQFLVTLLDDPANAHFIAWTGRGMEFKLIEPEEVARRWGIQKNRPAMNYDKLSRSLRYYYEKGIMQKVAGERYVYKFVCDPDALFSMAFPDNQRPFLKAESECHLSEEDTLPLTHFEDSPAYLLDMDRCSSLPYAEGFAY
How it was run: as §1

HSF1 = HSF1 (Homo sapiens, UniProt Q00613 1-529); conditions: protein: recombinant; tags: N-terminal GST; chain copies: 3; dsDNA, one strand shown
Sequence of HSF1 (Q00613 whole entry): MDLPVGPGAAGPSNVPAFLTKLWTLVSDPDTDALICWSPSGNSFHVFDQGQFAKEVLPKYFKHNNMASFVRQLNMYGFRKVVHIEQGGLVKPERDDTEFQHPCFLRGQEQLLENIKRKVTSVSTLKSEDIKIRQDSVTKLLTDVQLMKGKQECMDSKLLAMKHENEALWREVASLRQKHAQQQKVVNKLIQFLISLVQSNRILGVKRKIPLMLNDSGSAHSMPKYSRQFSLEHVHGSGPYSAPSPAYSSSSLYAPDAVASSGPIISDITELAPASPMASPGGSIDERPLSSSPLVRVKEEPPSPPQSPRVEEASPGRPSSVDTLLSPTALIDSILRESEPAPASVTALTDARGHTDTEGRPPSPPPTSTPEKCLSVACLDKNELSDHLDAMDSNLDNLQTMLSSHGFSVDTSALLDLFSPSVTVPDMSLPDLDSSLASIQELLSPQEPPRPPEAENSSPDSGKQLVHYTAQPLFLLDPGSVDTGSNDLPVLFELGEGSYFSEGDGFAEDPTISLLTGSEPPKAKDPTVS
How it was run: as §1

SPIC = biological target: T8, SPIC (Homo sapiens, UniProt Q8N5J4 1-248); conditions: protein: recombinant; tags: N-terminal GST; dsDNA, one strand shown
T8 sequence: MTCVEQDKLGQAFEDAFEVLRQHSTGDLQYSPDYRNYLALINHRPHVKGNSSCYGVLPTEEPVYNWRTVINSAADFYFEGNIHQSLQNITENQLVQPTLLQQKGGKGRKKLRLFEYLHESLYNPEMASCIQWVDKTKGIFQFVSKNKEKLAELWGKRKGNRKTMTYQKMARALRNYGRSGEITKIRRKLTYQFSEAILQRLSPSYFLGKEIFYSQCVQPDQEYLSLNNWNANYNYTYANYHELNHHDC
How it was run: as §1

ELF4 = ELF4 (Homo sapiens, UniProt Q99607 1-663); conditions: protein: recombinant; tags: N-terminal GST; dsDNA, one strand shown
Sequence of ELF4 (Q99607 whole entry): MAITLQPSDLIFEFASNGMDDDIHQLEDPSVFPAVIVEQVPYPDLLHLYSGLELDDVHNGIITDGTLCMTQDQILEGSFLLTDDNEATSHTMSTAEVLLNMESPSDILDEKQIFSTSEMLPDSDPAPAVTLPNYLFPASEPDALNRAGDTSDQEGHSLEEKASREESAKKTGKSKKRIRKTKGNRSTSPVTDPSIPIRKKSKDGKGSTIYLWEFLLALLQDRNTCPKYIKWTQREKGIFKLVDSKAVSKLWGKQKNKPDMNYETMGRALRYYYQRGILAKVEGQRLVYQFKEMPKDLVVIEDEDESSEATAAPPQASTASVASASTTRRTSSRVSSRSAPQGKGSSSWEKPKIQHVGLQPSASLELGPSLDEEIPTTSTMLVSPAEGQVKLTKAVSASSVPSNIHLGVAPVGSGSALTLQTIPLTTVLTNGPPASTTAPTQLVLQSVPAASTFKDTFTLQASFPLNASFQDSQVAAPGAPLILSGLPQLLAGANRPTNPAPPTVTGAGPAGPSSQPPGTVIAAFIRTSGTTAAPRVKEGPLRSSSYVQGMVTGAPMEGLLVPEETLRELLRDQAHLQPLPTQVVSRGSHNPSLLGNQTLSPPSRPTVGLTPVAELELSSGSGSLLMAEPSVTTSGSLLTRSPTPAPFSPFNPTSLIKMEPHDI
How it was run: as §1

ELK4 = biological target: T9, ELK4 (Homo sapiens, UniProt P28324-2 1-405); conditions: protein: recombinant; tags: N-terminal GST; dsDNA, one strand shown
T9 sequence: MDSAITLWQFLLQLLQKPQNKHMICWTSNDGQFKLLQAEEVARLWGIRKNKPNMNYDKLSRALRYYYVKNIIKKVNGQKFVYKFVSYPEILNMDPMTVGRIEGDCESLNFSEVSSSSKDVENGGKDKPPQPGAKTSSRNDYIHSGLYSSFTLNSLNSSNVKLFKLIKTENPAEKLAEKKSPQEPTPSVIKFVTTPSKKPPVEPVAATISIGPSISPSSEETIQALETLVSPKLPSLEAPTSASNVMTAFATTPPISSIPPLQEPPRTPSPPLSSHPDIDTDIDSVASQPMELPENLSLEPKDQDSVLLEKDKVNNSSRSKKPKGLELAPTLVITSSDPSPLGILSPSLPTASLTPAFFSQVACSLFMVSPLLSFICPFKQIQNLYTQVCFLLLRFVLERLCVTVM
How it was run: as §1

ETV2 = biological target: T10, ETV2 (Homo sapiens, UniProt O00321 1-342); conditions: protein: recombinant; tags: N-terminal GST; dsDNA, one strand shown
T10 sequence: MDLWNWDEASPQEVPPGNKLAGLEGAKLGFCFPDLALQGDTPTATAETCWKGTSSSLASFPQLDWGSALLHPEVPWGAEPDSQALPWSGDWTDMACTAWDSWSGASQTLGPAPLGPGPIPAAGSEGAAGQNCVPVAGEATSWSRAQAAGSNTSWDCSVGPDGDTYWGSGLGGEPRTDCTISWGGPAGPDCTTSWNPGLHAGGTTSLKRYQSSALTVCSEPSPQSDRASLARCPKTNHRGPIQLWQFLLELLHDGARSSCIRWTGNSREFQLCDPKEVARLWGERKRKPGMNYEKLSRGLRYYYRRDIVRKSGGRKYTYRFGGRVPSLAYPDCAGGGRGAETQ
How it was run: as §1

ELF3 = biological target: T11, ELF3 (Homo sapiens, UniProt P78545 1-371); conditions: protein: recombinant; tags: N-terminal GST; dsDNA, one strand shown
T11 sequence: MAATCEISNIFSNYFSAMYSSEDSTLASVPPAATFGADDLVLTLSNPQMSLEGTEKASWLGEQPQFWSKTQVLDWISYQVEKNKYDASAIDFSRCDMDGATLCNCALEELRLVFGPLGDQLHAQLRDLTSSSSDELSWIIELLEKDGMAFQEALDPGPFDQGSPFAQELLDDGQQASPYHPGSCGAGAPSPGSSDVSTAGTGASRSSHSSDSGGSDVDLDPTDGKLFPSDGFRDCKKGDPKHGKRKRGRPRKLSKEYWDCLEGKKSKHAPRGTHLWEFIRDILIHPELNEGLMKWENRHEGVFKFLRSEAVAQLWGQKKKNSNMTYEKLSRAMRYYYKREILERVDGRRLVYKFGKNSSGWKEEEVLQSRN
How it was run: as §1

CRX = CRX (Homo sapiens, UniProt O43186 1-299); conditions: protein: recombinant; tags: N-terminal GST; dsDNA, one strand shown
Sequence of CRX (O43186 whole entry): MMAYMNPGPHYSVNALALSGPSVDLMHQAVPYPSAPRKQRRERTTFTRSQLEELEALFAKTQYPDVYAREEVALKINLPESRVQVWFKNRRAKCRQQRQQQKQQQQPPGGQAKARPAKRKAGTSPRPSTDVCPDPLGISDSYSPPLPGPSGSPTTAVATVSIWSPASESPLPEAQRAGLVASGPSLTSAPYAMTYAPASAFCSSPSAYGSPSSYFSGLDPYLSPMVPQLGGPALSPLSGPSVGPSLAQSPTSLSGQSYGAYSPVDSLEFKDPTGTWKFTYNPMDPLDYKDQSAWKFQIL
How it was run: as §1

ETV1 = ETV1 (Homo sapiens, UniProt P50549 1-477); conditions: protein: recombinant; tags: N-terminal GST; dsDNA, one strand shown
Sequence of ETV1 (P50549 whole entry): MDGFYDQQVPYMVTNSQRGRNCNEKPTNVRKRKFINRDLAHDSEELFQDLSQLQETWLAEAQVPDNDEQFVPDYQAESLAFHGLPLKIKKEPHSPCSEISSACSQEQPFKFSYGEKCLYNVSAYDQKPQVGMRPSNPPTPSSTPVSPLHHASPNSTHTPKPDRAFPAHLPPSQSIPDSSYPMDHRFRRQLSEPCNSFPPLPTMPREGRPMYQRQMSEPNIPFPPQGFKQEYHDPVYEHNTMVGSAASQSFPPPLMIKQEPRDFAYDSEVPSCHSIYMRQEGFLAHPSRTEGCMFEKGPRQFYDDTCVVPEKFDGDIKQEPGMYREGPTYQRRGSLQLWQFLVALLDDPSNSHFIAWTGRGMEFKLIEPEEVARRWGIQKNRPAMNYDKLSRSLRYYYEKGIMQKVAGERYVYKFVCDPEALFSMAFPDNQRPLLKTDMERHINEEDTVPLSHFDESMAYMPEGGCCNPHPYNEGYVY
How it was run: as §1

Sequence: TTGTAC
- binding signal (FLI1): 1.37 fold enrichment (6-mer frequency, TF over GST control)
- binding signal (ELK1): 1.51 fold enrichment (6-mer frequency, TF over GST control)
- binding signal (GABPA): 1.32 fold enrichment (6-mer frequency, TF over GST control)
- binding signal (ERG): 1.33 fold enrichment (6-mer frequency, TF over GST control)
- binding signal (ELF1): 1.41 fold enrichment (6-mer frequency, TF over GST control)
- binding signal (EHF): 1.33 fold enrichment (6-mer frequency, TF over GST control)
- binding signal (SPI1): 1.39 fold enrichment (6-mer frequency, TF over GST control)
- binding signal (SPIB): 1.44 fold enrichment (6-mer frequency, TF over GST control)
- binding signal (ELK3): 1.18 fold enrichment (6-mer frequency, TF over GST control)
- binding signal (FEV): 1.52 fold enrichment (6-mer frequency, TF over GST control)
- binding signal (ETV5): 1.48 fold enrichment (6-mer frequency, TF over GST control)
- binding signal (HSF1): 1.24 fold enrichment (6-mer frequency, TF over GST control)
- binding signal (SPIC): 1.46 fold enrichment (6-mer frequency, TF over GST control)
- binding signal (ELF4): 1.47 fold enrichment (6-mer frequency, TF over GST control)
- binding signal (ELK4): 1.55 fold enrichment (6-mer frequency, TF over GST control)
- binding signal (ETV2): 1.48 fold enrichment (6-mer frequency, TF over GST control)
- binding signal (ELF3): 1.39 fold enrichment (6-mer frequency, TF over GST control)
- binding signal (CRX): 1.2 fold enrichment (6-mer frequency, TF over GST control)
- binding signal (ETV1): 1.24 fold enrichment (6-mer frequency, TF over GST control)
